Assay outcomes from PubChem.
Shown are actives, neighbours in structure and some others; about 3.5% of the full set was active somewhere.
BoNT-A LC inh2: BoNT/A light chain protease inhibitors, primary screen, biochemical, flow cytometry, MLPCN library | multiplex microsphere protease substrate cleavage | AID 588499, 2011 | actives 0.17% (n = 360,000) | inhibition, % at 10 µM | Botulinum neurotoxin type A light chain protease (Clostridium botulinum A str. ATCC 3502)
Autofluor counter: flagged as autofluorescent in microsphere protease counterscreen | actives 3.1% (n = 360,000) | AID 624483 | compound autofluorescence counterscreen, microsphere flow cytometry; hits give high values | fluorescence intensity (no concentration beside the values); in the data active = fluorescence intensity above about 16000; inconclusive = no clear call, values can overlap the other calls
BoNT-F LC inh: BoNT/F light chain protease inhibitors, primary screen, biochemical, flow cytometry, MLPCN library; Botulinum neurotoxin type F light chain protease (Clostridium botulinum); Multiplex microsphere protease cleavage assay; inhibition, % at 10 µM; actives 0.22% (n = 360,000); in the data active = inhibition above about 35%, passing the limit was not always enough; inconclusive = no clear call, values can overlap the other calls
Anthrax LF inh2: Bacillus anthracis LF protease inhibitors, primary screen, biochemical, multiplex microsphere, MLPCN library | inhibition, % at 10 µM | actives 0.12% (n = 360,000) | Lethal factor (Bacillus anthracis), P15917 | AID 588501, 2011 | multiplex microsphere protease cleavage assay
Of the large screens only hits and unclear results are named; the others gave an inactive call. Cut-off read from the data, not from the text of the source, unless noted: active = inhibition above about 30%; inconclusive = no clear call, values can overlap the other calls; inactive = below that.

Cc1cccc(NC(=S)NCc2cccs2)c1C	none
O=c1cc(O)c2c(=O)n(C3CCCCC3)c3ccccc3c2o1	Autofluor counter 22987
COc1cc(C2CC(=O)c3cnc(NC(=O)COc4ccccc4)nc3C2)cc(OC)c1OC (stereo unspecified)	Autofluor counter 21520
Cc1nnsc1C(=O)Nc1ccccc1Cl	Autofluor counter 21871
NC1=NC(=O)/C(=C/c2cccs2)S1	Autofluor counter 23925
Clc1ccc(CSc2nnc(-c3ccncc3)s2)cc1	none
CCN(CC)CCn1c(NCc2ccco2)nc2ccccc21	Autofluor counter 21505
O=C1c2cccc3c([N+](=O)[O-])ccc(c23)C(=O)N1c1nccs1	Autofluor counter 23502
C(=C\c1ccccc1)/CN1CCN(C(c2cccc3ccccc23)c2nnnn2C2CCCC2)CC1 (stereo unspecified)	none
CC1(C)CC(=O)C(C=Nc2ccc(Cl)cn2)=C(O)C1	none
O=C(Nc1nc(COc2ccccc2)cs1)C12CC3CC(CC(C3)C1)C2	Autofluor counter 24492
CCC(=O)N1CCc2cc(S(=O)(=O)NCCC(=O)N3CCc4ccccc4C3)ccc21	none
Cc1ccccc1-c1nc(C#N)c(N2CCC(C)CC2)o1	none
CC1(C(=O)NS(=O)(=O)c2ccc(Cl)cc2)CCN1C(=O)CC1CC1 (stereo unspecified)	none
CC(=O)c1ccc(OCCCC(=O)Nc2nnc(C3CC3)s2)cc1	none
Cc1cc(/C=C2\Sc3ccccc3N2C)cc(C)[n+]1CC1CCCO1 (stereo unspecified)	BoNT-A LC inh2 42
O=C(Nc1ccc(F)c(Cl)c1)C1CC2CCC1C2 (stereo unspecified)	none
COc1cccc(C(CCc2cc(OC)c(OC)c(OC)c2)NC(C)=O)c1 (stereo unspecified)	none
CC(C)CCNC(=O)C(=O)NC1CCCC1	none
Nc1ccc(S(=O)(=O)NN=Cc2ccccc2[N+](=O)[O-])cc1	none
COc1cccc(N=c2oc3ccc(OC)cc3cc2-c2nc3ccccc3[nH]2)c1	none
O=C1NC(=O)C2(Cc3ccccc3N3CCCC32)C(=O)N1c1cccc(Cl)c1 (stereo unspecified)	BoNT-A LC inh2 inconclusive, Autofluor counter 20287
CCc1noc(C)c1C(=O)N1CCCC1	BoNT-A LC inh2 inconclusive, Autofluor counter 16196
CCOC(=O)[C@]12CCCC=C1N(Cc1cccc3ccccc13)C(=O)[C@H](CC(=O)N1CCC(c3ccccc3)CC1)C2	none
Cc1nc(-c2cccnc2)sc1C(=O)Nc1ccc(C(F)(F)F)cc1	BoNT-A LC inh2 inconclusive, Autofluor counter 22745
CCC(C)C(CO)NCCCn1cnc2c(OC)ncnc21 (stereo unspecified)	none
C[C@@H]1CN([C@@H](C)CO)C(=O)CCCn2nncc2CO[C@H]1CN(C)Cc1ccc2c(c1)OCCO2	none
CC1CCCCN1C(=O)c1ccc(C(=O)N2CCCCC2C)cc1 (stereo unspecified)	Autofluor counter 21133
COc1cccc(C2c3c(oc4ccc(Cl)cc4c3=O)C(=O)N2c2cc(C)on2)c1OC (stereo unspecified)	Autofluor counter 16528
Cc1c(NC(=O)c2cc(S(=O)(=O)N3CCCCC3)ccc2Cl)c(=O)n(-c2ccccc2)n1C	none
S=C(Nc1ccc2c(c1)OCO2)NC1CCN(Cc2ccccc2)CC1	Autofluor counter 20636
COC(=O)c1sccc1NC(=O)c1cc(C)on1	BoNT-A LC inh2 inconclusive, Autofluor counter 17750
CCOC(=O)C1(C)CCCN1C(=O)c1snnc1C (stereo unspecified)	none
CCc1ccc(N2CC(C(=O)Nc3ccc(C)c(S(=O)(=O)N4CCOCC4)c3)CC2=O)cc1 (stereo unspecified)	Autofluor counter 22656
CSc1nsc(SCC(=O)Nc2ccccc2)n1	none
CC1(C(=O)Nc2ccc3c(c2)OCO3)CCN1C(=O)CC1CC1 (stereo unspecified)	none
COc1ccc(NC(=O)Cn2nc(C(F)(F)F)c3c2CCCC3)c(OC)c1	BoNT-A LC inh2 inconclusive, Autofluor counter 21156
CCCCC(=O)Nc1ccc2oc(-c3ccncc3)nc2c1	none
Cc1ccccc1NC(=O)c1ccc(F)c(S(=O)(=O)N2CCN(c3ccccn3)CC2)c1	Autofluor counter 23271
COc1ccc(-c2nn(-c3ccccc3)cc2/C=C2/SC(=S)N(CCC(=O)O)C2=O)cc1	none
CCOC(=O)CSc1nc2cc(C(=O)N3CCCC3)ccc2c(=O)n1Cc1ccccc1	none
CC(C)=C[C@H]1C[C@H](C)[C@H]2CC[C@H](C)c3c(O)c(O[C@H]4OC[C@H](O)[C@@H](O)[C@@H]4O)c(C)c1c32	none
Cc1nc(-c2ccccc2)sc1C(=O)NS(=O)(=O)c1ccc(CN2CCN(c3ccccc3)CC2)cc1	none
CC(Oc1ccc(Cl)cc1Cl)c1ccnc(N)n1 (stereo unspecified)	none
Cc1ccc(NC(=O)CN2CCCCCC2)c(Br)c1	Autofluor counter 24257
CC1(C)NC(C)(C)C(O)(C(N)=O)C1=O (stereo unspecified)	Autofluor counter 23198
CCOC(=O)C1CCN(C(=O)C(=O)c2cn(CC(=O)N3CCCCCC3)c3ccccc23)CC1	BoNT-A LC inh2 44.2, Anthrax LF inh2 30.7
O=C(COC(=O)c1cccnc1Nc1ccccc1F)NCCN1C(=O)CSC1=O	BoNT-F LC inh 68.6
Cc1cc(C)n2nc(-c3cnn(C)c3C(F)(F)F)cc2n1	BoNT-A LC inh2 inconclusive, Autofluor counter 19076
CCC(CC)NC(=O)c1ccc2c(c1)OCCO2	Autofluor counter 23941
Cc1[nH]nc(N=CC2=C(O)CC(c3ccco3)CC2=O)c1-c1ccc(Cl)cc1 (stereo unspecified)	Autofluor counter 23437
COc1ccc(/C=C(/NC(=O)c2ccccc2)C(=O)NCCCn2ccnc2)cc1OC	none
CCN(CCCNC(=O)CC(C(=O)N1CCc2ccccc21)n1ccnc1)c1ccccc1 (stereo unspecified)	Autofluor counter 18267
CCOc1cc(S(=O)(=O)NCCc2ccc(OC)c(OC)c2)c(OCC)cc1-n1cnnn1	none
Cc1ccc(NC(=O)CSc2nnnn2C2CCCC2)cc1S(=O)(=O)N1CCOCC1	none
CCOC(=O)C(C(=O)OCC)=C1OC(=O)c2ccccc21	Autofluor counter 23965
CCOC(=O)CC[C@H](NC(=O)Cn1cnc2c(NCc3ccccc3)ncnc21)C(=O)OCC	none
CC1(C(=O)NS(=O)(=O)Cc2ccccc2)CCN1C(=O)Cc1ccccc1Cl (stereo unspecified)	none
CCOc1ccc2nc(S(=O)(=O)NC(=O)C3(C)CCN3C(=O)c3cc(C)n(C)n3)sc2c1 (stereo unspecified)	none
OCCN1CCN(C(=S)c2ccc(Br)cc2)CC1	BoNT-A LC inh2 inconclusive, Autofluor counter 21663
Cc1nc(-c2cccnc2)sc1C(=O)Nc1cccc(C(F)(F)F)c1	BoNT-A LC inh2 inconclusive, Autofluor counter 22572
Cc1oc(-c2ccccc2F)nc1CSCC(=O)NCc1ccc2c(c1)OCO2	Autofluor counter 20539
CCOC(=O)C1=CCN(S(=O)(=O)c2ccc(Cl)cc2)C1c1ccc(C)cc1 (stereo unspecified)	none
CCOc1ccc(NC(=O)c2ccccc2OCC(=O)c2ccc(C)cc2)cc1	Autofluor counter 23534
COc1ccc(CCNC(=O)c2ccc3c(c2)OCCO3)cc1	none
CC(C)Cn1c(N)c(C(=O)COC(=O)Cc2cccc(C(F)(F)F)c2)c(=O)n(C)c1=O	none
